The values that follow come from PubChem BioAssay AID2685 (National Center for Advancing Translational Sciences (NCATS), 2010).

Screen size: about 320,000 compounds; about 2,100 (0.66%) were called active. About 53% were inconclusive and are not listed. The call rests on the fitted dose curve; in most records, active means well fitted inhibition curve with a large enough effect in the signal ratio, with a control signal flat (not every such curve was filed as active); inconclusive means small, poorly fitted or top-dose-only effect, or effect the other way, or a change in a side signal; inactive means flat fitted curve, though single readings scatter; the % refers to the signal ratio. This excerpt belongs to a sample that is enriched for actives.
Potency means the concentration at half of the fitted maximal effect.

The test in a line: qHTS Assay for Lipid Storage Modulators in Drosophila S3 Cells.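 On cell number change: cells counted by Cell Tracker Red CMTPX staining in the red channel.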 On lipid storage change, negative = inhibition: on the % scale 0 is the no-effect control and ±100 the full control effect. The settings on record: BODIPY lipid droplet fluorescence, 18-24 h, cells fed with added oleic acid; cell number change: measured here: cell count max response; series mostly up to 46.1 µM; lipid storage change, negative = inhibition: at the top concentration. In short, it runs like this:
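Drosophila S3 cells loaded with oleic acid (400 uM, as added) and compounds at several concentrations; lipid droplets imaged by 488-nm laser-scanning cytometry, 500–530 nm intensity and object ratio to cell channel. Percent activity normalized to 20 uM Triacsin C.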
Turning to `Cc1cc(C)cc(SCc2noc(C(=O)NCc3ccccc3)c2C(=O)NCc2ccccc2)c1`, the “lipid storage change, negative = inhibition” value was 5.46% (inactive) and the cell number change was -2.6%. Consider `CN1c2ccccc2C(O)=C(C(=O)Nc2ccccc2)S1(=O)=O`, for which the “lipid storage change, negative = inhibition” value is 15.4% (inactive).

As to `O=[N+]([O-])c1ccc(N/N=C/c2sc(N3CCOCC3)nc2-c2ccccc2)c(S(=O)(=O)Nc2ccccc2Cl)c1`, the Potency is 1030 nM (active). Consider `CSc1cccc(CNC(=O)CC2C(=O)NCCN2CC(C)(C)C)c1` (stereo not given), for which the “lipid storage change, negative = inhibition” value was 10.7% (inactive) and the cell number change is 22%. In the case of `CSCC(=O)N1CCCC(CO)(CCCc2ccccc2)C1` (stereo not given), the “lipid storage change, negative = inhibition” value was 20.8% (inactive) and the cell number change came out at -13.7%.

As for `COc1ccccc1N1CCN(C(=O)/C=C/c2cccc([N+](=O)[O-])c2)CC1`, the call was inactive and the cell number change is 9.07%.

Consider `CC1(C)Cc2c(cnn2-c2ccc(F)cc2)C(NC(=O)C2=NNC(=O)CC2)C1` (stereo not given), for which the compound was classed as inactive.

`CCOC(=O)/C(=N\NC(=O)c1ccccc1)c1ccccc1`: the “lipid storage change, negative = inhibition” value was -1.81% (inactive) and the cell number change was determined as 17.6%. In the case of `CC1(C)OC(=O)CC1C(=O)NCc1ccccc1` (stereo not given), the Potency was 1840 nM (active) and the cell number change was 7.5%.

`C/C(=N/Nc1ccccc1[N+](=O)[O-])c1ccc([N+](=O)[O-])cc1`: the “lipid storage change, negative = inhibition” value was 7.53% (inactive) and the cell number change turned out to be 22.2%.

Consider `O=C(Nc1nnc(S(=O)(=O)N2CCCCCC2)s1)c1cccc(Br)c1`, for which the “lipid storage change, negative = inhibition” value is -11.2% (inactive) and the cell number change was 16.5%.

Consider `CCN(Cc1ccccc1)S(=O)(=O)c1ccc(C(=O)N(CCCN(C)C)c2nc3cc(OC)ccc3s2)cc1`, for which the “lipid storage change, negative = inhibition” value is 11.6% (inactive) and the cell number change is 7.95%. Taken in the same sequence, the figures for `CC1CCCCN1S(=O)(=O)c1ccc2c(c1)CCN2C(=O)C1CCC1` (stereo not given) were -6.29% (inactive) and 0.0968%. For `O=C(CCCN1C(=O)/C(=C\c2cccs2)SC1=S)Nc1cc([N+](=O)[O-])ccc1O`, the result was inactive. For the compound `NC(=O)C1=C[C@@H](c2coc3ccccc3c2=O)C[C@@H](OCc2ccc(CO)cc2)O1`, the “lipid storage change, negative = inhibition” value is 12.2% (inactive) and the cell number change is 16%.

With `CC(OC(=O)C1CC(=O)N(Cc2ccco2)C1)C(=O)Nc1ccc(F)cc1Cl` (stereo not given), the “lipid storage change, negative = inhibition” value was -1.45% (inactive) and the cell number change was determined as -0.141%.

In the case of `Cc1ncc(CO)c(/C=N/NC(=O)c2ccc(O)cc2)c1O`, the compound was called inactive and the cell number change was 19.8%.

In the case of `COc1cccc2cc(C(=O)OCc3ccccc3)c(=O)oc12`, the Potency was 1460 nM (active) and the cell number change was -24.9%. Consider `O=S(=O)(c1cccc2cccnc12)N(CCO)CCO`, for which the “lipid storage change, negative = inhibition” value was -7.46% (inactive) and the cell number change was found to be -16.7%.

Take `COCCn1c(SCC(=O)c2c(N)n(C3CC3)c(=O)[nH]c2=O)nnc1-c1ccc(Cl)cc1`: the “lipid storage change, negative = inhibition” value was 5.65% (inactive) and the cell number change is -5.22%. Take `CN1CCN(CCCNC(=S)Nc2ccc(F)c(Cl)c2)CC1`: the “lipid storage change, negative = inhibition” value is 26.4% (inactive). For the compound `CC(C)(C)N(Cc1ccccc1)C(=O)COC(=O)c1ccc([N+](=O)[O-])o1`, the Potency is 11600 nM (active) and the cell number change was -25.7%.

On to `CC12CC(c3ccccc3O1)C(C(=O)NCc1ccccc1)C(=O)N2` (stereo not given), for which the Potency was 29100 nM (active) and the cell number change is 13.7%. `CN(C(=O)c1ccc(=O)[nH]c1)C1(C(=O)NC2CCCCC2)CCCCC1`: the “lipid storage change, negative = inhibition” value was -8.5% (inactive) and the cell number change turned out to be -13.5%.

In the case of `CCc1ccc(Nc2cnn(C34CC5CC(CC(CC(=O)O)(C5)C3)C4)c(=O)c2Cl)cc1`, the “lipid storage change, negative = inhibition” value was 7.65% (inactive) and the cell number change was 8.4%.
